Measurements published in PubChem BioAssay.
Active and inactive are the calls of the source.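 Rule for the calls, unless noted: active = compound raises insulin release from rat beta cells at 5 mM glucose, no numeric limit stated; inactive = the rest.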

Legend:
[1] = stimulators of insulin release from INS-1E, primary screen, cell-based, 5 mM glucose, NPC library (AID 1117329); conditions: rat INS-1E insulin secretion, at 10 µM, stronger effect = higher value
[2] = growth inhibition of GSK3B-pretreated HCT116 cells – cell-based, CellTiter-Glo, 0.2 to 20 µM (AID 1117336;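 active = compounds lowering colon cancer cell viability after pretreatment blocking the GSK3B kinase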); conditions: HCT116 viability after GSK3B inhibitor, at 20 µM, stronger effect = higher value
[3] = inhibition of endothelial tube formation, primary screen, imaging, VEGF stimulated, CD31 staining, tube area, NPC library (AID 1117340;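 active = compound that reduces growth-factor-driven endothelial tube area in a mixed cell culture, no cutoff stated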); conditions: VEGF-stimulated ADSC/ECFC co-culture, at 10 µM, stronger effect = higher value
[4] = glucagon-like peptide 1 release enhancers, primary assay, NCI-H716 cell line, NPC library (AID 1117341;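 active = compound raises GLP1 secretion from the human gut endocrine cells, with no numeric limit stated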); conditions: NCI-H716 cells, at 10 µM, stronger effect = higher value
[5] = HCT116 colon cancer cell growth inhibition, primary screen, CellTiter-Glo luminescence, NPC library (AID 1117342;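 active = compounds that lower survival of HCT116 colon cancer cells in the luminescence readout, no numeric limit stated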); conditions: at 20 µM (top of the series)
[6] = CellTiter-Glo luminescent readout of SW480 viability loss, NPC library primary (AID 1117343;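 active = compounds that lower viability of the colon cancer cells in the luminescence readout, with no numeric limit stated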); conditions: CellTiter-Glo luminescence; at 20 µM (top of the series)
[7] = decreased DLD-1 cellular survival, CellTiter-Glo luminescent readout, NPC compound collection, primary HTS (AID 1117346;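 active = compounds that lower survival of DLD-1 colon cancer cells in the luminescence readout, no cutoff given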); conditions: DLD-1 viability, CellTiter-Glo luminescence; at 20 µM (top of the series)
[8] = molecular target: 6-phosphogluconate dehydrogenase, decarboxylating (Homo sapiens) (UniProt P52209); assay: 6PGD enzyme inhibitors, primary screen, biochemical, human, recombinant enzyme, NADPH absorbance (AID 1159550;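 active = at least 20% inhibition of 6-phosphogluconate dehydrogenase activity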); conditions: recombinant 6PGD, NADPH absorbance 341 nm; at 10 µM; stronger effect = higher value
Chain of 6-phosphogluconate dehydrogenase, decarboxylating (Homo sapiens) (P52209 whole entry, looked up): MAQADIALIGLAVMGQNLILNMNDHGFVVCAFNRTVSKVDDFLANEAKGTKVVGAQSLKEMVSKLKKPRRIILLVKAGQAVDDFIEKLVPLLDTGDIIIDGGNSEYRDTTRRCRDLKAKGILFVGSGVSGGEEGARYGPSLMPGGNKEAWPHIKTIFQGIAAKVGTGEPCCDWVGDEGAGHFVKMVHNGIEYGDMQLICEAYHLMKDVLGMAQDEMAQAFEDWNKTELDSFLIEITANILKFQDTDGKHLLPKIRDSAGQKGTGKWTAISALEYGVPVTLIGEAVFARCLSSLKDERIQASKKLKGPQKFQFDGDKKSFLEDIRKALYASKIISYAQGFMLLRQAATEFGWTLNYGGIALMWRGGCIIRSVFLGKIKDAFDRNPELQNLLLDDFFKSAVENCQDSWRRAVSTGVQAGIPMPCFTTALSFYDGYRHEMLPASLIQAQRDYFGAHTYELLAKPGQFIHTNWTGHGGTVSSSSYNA

[9] = differential killing of epithelial or mesenchymal cells, primary screen, imaging, PC-3E GFP, TEM4-18 mCherry, co-culture (AID 1345086;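 active = compounds killing one labelled cell type while sparing the other, by normalised counts and ratio limits, not self-fluorescent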;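 for all read-outs here: cells exposed to compound for 72 h before imaging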;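 for red/green cell ratio (normalised): normalised mesenchymal count divided by normalised epithelial count so high means epithelial killing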); conditions: imaging cell counts, at 1 µM; for red/green cell ratio (normalised): actives lie on both sides, counts scaled to control wells, 1 = unselective
[10] = measured here: epithelial PC-3E GFP cell survival
[11] = measured here: mesenchymal TEM4-18 mCherry cell survival

Structure (SMILES) | insulin secretion stimulation [1] | viability decrease [2] | tube area decrease [3] | GLP1 secretion stimulation [4] | inhibition of viability [5] | viability decrease (inhibition) [6] | viability decrease (inhibition) [7] | inhibition [8] | red/green cell ratio (normalised) [9] | normalised cell number [9, 10] | normalised cell number [9, 11]
Cc1[nH]c(C)c(Cl)c(=O)c1Cl | -1.1% (inactive) | 10.2% (inactive) | -15.3% (inactive) | 0.1% (inactive) | 6.55% (inactive) | 29% (inactive) | 11.2% (inactive) | -15% (inactive) | 0.99 (inactive) | 1 | 0.99
OC(CCN1CCCCC1)(c1ccccc1)c1ccccc1 | 60.4% (active) | 12.2% (inactive) | 1.5% (inactive) | 3.3% (inactive) | 23.9% (inactive) | 27% (inactive) | 2.1% (inactive) | 12.5% (inactive) | 0.87 (inactive) | 1.06 | 0.92
Cc1cc(C)nc(NS(=O)(=O)c2ccc(N)cc2)n1 | 0.4% (inactive) | -0.3% (inactive) | -24.8% (inactive) | 1.6% (inactive) | -12.6% (inactive) | 35.5% (inactive) | 6.75% (inactive) | 1.62% (inactive) | 1.29 (inactive) | 1.02 | 1.31
